From PubChem BioAssay
Results filed as inconclusive are left out. The source made the active and inactive calls.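 How the source made its calls, unless noted: active means GFP response, as percent of the DMSO control, above the screen-wide mean plus 3 SD, about 139; inconclusive means no response measured because the compound's own fluorescence interfered; inactive means the rest.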

Experiments:
[1] = rapamycin-like changes in RPL19A-GFP expression – cell-based, S. cerevisiae, multiplex flow cytometry, primary screen (AID 1862; in the data active means percent of DMSO control GFP below about 86%;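 further: lower values mimic rapamycin by blocking the RPL19A rise seen in DMSO cells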); settings: S. cerevisiae RPL19A-GFP strain, flow cytometry fluorescence, 3 h; at 10 µM; stronger effect = lower value
[2] = TOR pathway GLN3 branch reporter MEP2-GFP changes – S. cerevisiae, multiplex flow cytometry, primary screen (AID 1867);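 further: median GFP channel fluorescence of barcode-gated MEP2-GFP cells measured by flow cytometry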; settings: S. cerevisiae MEP2-GFP strain, 3 h, at 10 µM, stronger effect = higher value, 100% means same as DMSO wells
[3] = TOR pathway RTG branch CIT2 reporter changes – S. cerevisiae, GFP fusion, multiplex flow cytometry, primary screen (AID 1870;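 active means percent response above a set limit, the screen-wide mean plus 3 SD, cut at about 130% in these data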;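 further: barcoded CIT2-GFP strain pooled with four other GFP strains with rapamycin as positive control; median GFP fluorescence per well over plate mean of DMSO wells so 100% = DMSO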); settings: S. cerevisiae CIT2-GFP expression, 3 h, at 10 µM, stronger effect = higher value
[4] = TOR pathway LAP4-GFP level changes – S. cerevisiae, multiplex flow cytometry, primary screen (AID 1873;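 active means GFP signal, as percent of the solvent control, above the screen mean plus 3 SD, about 149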); settings: S. cerevisiae LAP4-GFP expression, 3 h, at 10 µM, stronger effect = higher value
[5] = yeast AGP1-GFP level changes, GLN3 branch – cell-based, multiplex flow cytometry, S. cerevisiae, primary screen (AID 1887;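 active means GFP signal above the screen-wide mean plus 3 SD, that is over about 124.5% of the solvent control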;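 further: AGP1-GFP fusion strain of S. cerevisiae within a five-strain barcoded multiplex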); settings: 3 h, at 10 µM, stronger effect = higher value
[6] = reduced mouse 2C T cell binding to pMHC/ICAM-1 vesicles – MLPCN validation set, flow cytometry, LFA-1/ICAM-1 modulator project, pilot screen (AID 2523;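 active means response below a set limit, under 55% cells CD8-positive and vesicle-bound, and CD8 cells' 90th-percentile brightness under 279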;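 on vesicle binding response: mean PE anti-B7-1 fluorescence of CD8+ cells relative to row control; 100% = QL9-loaded vesicles with DMSO vehicle in the same plate row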); settings: 2C mouse CD8+ T cells, at 7 µM, stronger effect = lower value; double positive events: measured here: CD8+/vesicle+ event percentage
[7] = biological target: Integrin beta-1 (Homo sapiens) + Integrin alpha-4 (Homo sapiens) (UniProt P13612+P05556); test: alpha4beta1 integrin LIBS antibody binding reduction – U937 cells, HUTS-21 mAb, flow cytometry, validation set, VLA-4 allosteric modulator project, pilot screen (AID 2674;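 active means inhibition above 50%, about 3 SD of the validation set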;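 further: antibody binding induced by the VLA-4 ligand LDV present at three times its Kd; 0% = LDV ligand with antibody and no compound and 100% = antibody without LDV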); settings: HUTS-21 LIBS mAb binding, at 6.7 µM, stronger effect = higher value, binding induced by LDV ligand
Chain of Integrin beta-1 (Homo sapiens) + Integrin alpha-4 (Homo sapiens) (P05556 whole entry, looked up): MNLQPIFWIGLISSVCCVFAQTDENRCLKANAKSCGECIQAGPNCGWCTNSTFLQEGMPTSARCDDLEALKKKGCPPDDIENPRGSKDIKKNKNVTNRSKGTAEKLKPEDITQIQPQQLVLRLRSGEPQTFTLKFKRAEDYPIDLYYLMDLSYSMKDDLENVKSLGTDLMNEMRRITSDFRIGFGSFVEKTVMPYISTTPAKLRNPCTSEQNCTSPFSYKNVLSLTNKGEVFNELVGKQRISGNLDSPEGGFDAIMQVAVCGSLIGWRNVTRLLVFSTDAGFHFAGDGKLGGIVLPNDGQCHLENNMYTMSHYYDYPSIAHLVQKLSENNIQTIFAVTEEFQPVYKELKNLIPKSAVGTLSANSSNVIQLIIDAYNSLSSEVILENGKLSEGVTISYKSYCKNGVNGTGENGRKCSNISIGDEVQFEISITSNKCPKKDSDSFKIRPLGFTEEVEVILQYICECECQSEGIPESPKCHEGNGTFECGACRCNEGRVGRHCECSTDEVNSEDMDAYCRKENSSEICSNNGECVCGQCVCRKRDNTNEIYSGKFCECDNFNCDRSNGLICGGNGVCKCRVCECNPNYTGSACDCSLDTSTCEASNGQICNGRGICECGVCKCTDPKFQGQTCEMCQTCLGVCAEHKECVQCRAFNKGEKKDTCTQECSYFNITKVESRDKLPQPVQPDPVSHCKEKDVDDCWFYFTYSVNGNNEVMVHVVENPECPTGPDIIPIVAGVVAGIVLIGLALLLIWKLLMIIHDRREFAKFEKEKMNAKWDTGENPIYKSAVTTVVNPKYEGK
Chain of Integrin beta-1 (Homo sapiens) + Integrin alpha-4 (Homo sapiens) (P13612 whole entry, looked up): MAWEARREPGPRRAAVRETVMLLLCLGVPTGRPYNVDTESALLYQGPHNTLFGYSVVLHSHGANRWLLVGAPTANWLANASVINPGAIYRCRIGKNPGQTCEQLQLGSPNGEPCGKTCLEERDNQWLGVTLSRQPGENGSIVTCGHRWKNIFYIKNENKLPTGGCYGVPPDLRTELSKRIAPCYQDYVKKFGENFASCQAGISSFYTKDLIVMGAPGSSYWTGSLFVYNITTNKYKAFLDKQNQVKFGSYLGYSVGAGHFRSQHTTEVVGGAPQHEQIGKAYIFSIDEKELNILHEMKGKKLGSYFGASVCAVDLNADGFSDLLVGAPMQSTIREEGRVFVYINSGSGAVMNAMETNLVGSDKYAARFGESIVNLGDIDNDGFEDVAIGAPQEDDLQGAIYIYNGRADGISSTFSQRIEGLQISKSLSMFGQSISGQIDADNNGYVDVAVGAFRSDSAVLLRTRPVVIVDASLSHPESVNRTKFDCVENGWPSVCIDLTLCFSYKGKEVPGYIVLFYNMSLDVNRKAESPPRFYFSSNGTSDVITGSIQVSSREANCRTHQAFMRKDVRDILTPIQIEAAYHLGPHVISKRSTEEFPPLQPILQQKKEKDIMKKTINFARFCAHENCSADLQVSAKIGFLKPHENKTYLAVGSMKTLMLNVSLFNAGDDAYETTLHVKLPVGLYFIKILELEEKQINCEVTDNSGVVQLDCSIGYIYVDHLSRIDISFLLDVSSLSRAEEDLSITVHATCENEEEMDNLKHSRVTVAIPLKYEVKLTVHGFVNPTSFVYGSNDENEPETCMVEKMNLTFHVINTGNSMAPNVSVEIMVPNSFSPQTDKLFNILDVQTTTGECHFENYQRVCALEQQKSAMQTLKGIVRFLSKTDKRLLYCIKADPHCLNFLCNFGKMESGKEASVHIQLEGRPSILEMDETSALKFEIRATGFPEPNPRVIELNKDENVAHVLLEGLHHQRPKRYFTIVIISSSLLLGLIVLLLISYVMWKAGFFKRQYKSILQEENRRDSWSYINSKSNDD

[8] = calorie-restriction mimetic ROS inhibitors, yeast – validation compound set, pilot screen (AID 2706;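 active means superoxide response below 65% of plate, a cut near 3 SD across the whole screen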;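 further: yeast exposed to compound for one week at 30 degrees C before staining; 100% = mean of all compound wells on the same plate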); settings: S. cerevisiae aging, superoxide DHE fluorescence; at 10 µM; stronger effect = lower value
[9] = biological target: Beta-adrenergic receptor kinase 1 (Homo sapiens) (UniProt P25098); test: GRK2 binders displacing RNA aptamer, biochemical, validation, human GRK2, bead flow cytometry (AID 488806;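 active means aptamer binding inhibition above 30%, about 3 SD of noise from non-fluorescent compounds; inactive means inhibition at or below 30%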); settings: bead-bound GRK2, FAM-aptamer displacement, at 10 µM, stronger effect = higher value
Chain of Beta-adrenergic receptor kinase 1 (Homo sapiens) (P25098 whole entry, looked up): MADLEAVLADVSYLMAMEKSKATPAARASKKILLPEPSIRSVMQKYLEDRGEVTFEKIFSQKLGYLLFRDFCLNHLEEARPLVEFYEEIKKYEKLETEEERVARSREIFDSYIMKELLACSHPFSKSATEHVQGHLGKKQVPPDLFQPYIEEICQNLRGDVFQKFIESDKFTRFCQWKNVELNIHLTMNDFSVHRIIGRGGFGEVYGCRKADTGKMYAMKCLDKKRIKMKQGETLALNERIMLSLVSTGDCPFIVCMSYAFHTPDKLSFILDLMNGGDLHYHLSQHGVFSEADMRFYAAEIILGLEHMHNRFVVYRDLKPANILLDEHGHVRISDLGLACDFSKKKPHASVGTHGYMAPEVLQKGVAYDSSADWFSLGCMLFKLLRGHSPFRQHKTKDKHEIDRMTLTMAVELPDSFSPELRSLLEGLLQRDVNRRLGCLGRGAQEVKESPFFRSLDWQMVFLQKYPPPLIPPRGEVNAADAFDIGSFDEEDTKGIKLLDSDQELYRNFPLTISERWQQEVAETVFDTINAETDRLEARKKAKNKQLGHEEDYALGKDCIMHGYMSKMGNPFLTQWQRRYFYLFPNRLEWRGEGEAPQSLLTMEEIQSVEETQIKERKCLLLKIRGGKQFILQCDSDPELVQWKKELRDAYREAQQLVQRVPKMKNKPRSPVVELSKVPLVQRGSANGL

[10] = biological target: Beta-2 adrenergic receptor (Homo sapiens) (UniProt P07550); test: agonist-induced loss of surface beta2AR – cell-based, FAP fluorogen, flow cytometry, validation set, pilot screen (AID 504459;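 active means percent response above 42, roughly 3 SD of non-fluorescent test compounds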;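 further: agonist-driven loss of surface beta2AR via internalization measured by FAP dye flow cytometry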); settings: Am2.2-beta2AR cells, at 10 µM, stronger effect = higher value
Chain of Beta-2 adrenergic receptor (Homo sapiens) (P07550 whole entry, looked up): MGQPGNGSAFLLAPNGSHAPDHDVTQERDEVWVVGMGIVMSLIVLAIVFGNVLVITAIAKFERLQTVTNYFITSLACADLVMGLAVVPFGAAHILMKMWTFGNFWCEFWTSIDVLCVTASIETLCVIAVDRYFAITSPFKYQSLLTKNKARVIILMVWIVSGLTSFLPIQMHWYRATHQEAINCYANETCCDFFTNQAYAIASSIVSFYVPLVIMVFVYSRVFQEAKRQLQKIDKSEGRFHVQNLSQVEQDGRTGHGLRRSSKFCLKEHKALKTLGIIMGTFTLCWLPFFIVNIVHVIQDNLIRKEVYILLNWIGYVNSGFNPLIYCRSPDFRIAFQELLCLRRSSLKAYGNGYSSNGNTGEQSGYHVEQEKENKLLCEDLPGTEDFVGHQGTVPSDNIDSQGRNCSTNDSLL

[11] = biological target: AP-2 complex subunit beta (Homo sapiens) (UniProt P63010); test: beta-arrestin/AP2 interaction blockers – biochemical, validation set, GST-AP2 beads, flow cytometry, pilot screen (AID 504541;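 active means inhibition above 54%, about 3 SD of non-fluorescent compounds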;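 further: AP2 carries R879A mutation and is captured from E. coli lysate; bead-bound FITC arrestin peptide fluorescence measuring arrestin peptide binding to AP2; 0% = DMSO wells and 100% = excess unlabeled arrestin peptide control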); settings: FITC arrestin peptide, at 10 µM, stronger effect = higher value, AP2 beta2 appendage fragment, R879A mutant
Chain of AP-2 complex subunit beta (Homo sapiens) (P63010 whole entry, looked up, the tested form may be a part, one chain of several): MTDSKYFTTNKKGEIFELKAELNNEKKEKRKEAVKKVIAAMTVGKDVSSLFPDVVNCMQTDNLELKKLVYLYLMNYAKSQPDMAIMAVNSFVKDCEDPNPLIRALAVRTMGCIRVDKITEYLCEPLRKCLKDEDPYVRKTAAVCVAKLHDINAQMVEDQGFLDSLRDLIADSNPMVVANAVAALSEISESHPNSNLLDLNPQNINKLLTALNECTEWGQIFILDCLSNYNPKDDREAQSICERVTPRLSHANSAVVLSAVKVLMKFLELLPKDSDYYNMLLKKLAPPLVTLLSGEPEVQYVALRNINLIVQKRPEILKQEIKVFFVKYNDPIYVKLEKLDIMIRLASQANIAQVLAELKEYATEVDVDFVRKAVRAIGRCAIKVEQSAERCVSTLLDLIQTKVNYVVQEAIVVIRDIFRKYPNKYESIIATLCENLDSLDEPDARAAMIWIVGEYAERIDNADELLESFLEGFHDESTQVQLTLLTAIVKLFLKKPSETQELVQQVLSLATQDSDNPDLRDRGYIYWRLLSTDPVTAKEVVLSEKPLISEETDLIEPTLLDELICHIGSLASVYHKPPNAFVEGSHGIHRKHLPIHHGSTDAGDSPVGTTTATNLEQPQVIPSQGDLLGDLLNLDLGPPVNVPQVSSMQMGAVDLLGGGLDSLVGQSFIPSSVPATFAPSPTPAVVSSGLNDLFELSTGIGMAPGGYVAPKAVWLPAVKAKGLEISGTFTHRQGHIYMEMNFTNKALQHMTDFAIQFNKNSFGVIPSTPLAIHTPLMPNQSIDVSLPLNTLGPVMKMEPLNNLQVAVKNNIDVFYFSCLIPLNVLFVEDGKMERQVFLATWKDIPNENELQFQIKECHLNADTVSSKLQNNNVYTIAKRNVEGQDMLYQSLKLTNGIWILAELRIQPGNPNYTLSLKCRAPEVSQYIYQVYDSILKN

[12] = cytosolic pH regulators acting via V-ATPase – S. cerevisiae, pHLuorin, HTS validation (AID 504600; in the data active means response above about 15%;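 further: plate controls were DMSO for no effect and reference compound for full effect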); settings: V-ATPase proton transport, at 10 µM, stronger effect = higher value
[13] = system: anti-desmoglein-3 scFv antibody binding to human DSG3; test: blockers of pathogenic pemphigus antibody–desmoglein-3 binding – biochemical, validation compound set, bead-based, flow cytometry, pilot screen (AID 588368;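 active means binding below the plate cutoff, the plate median minus 3 SD, with a reading above zero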;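 further: signal is the median channel fluorescence of bead-bound GFP antibody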); settings: Protein G beads, DSG3-Fc, scFv-GFP binding, at 10 µM, stronger effect = lower value
[14] = Nile Red efflux blockade in pump-expressing yeast – validation compound set, multiplex, phenotypic, pilot screen (AID 588506;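 active means efflux inhibition above 0.42, the validation set average plus 4 SD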;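 further: Nile Red retained in cells so higher fluorescence means more efflux inhibition; 0 = negative control wells and 1 = enniatin B 25 µM full block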); settings: S. cerevisiae pump-expressing triplex, Nile Red efflux flow cytometry; at 10 µM; stronger effect = higher value; the pumps come from Candida albicans
[15] = biological target: ATP-binding cassette sub-family B member 6 (Homo sapiens) (UniProt Q9NP58); test: blockers of ABCB6-driven porphyrin uptake – K562-ABCB6 cells, flow cytometry, validation set, pilot screen (AID 588550;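 active means inhibition above the screen-wide mean plus 3 SD, about 51%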;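 further: 0% = DMSO wells and 100% = benzethonium chloride 70 µM positive control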); settings: K562-ABCB6 porphyrin accumulation, 1 h, at 10 µM, stronger effect = higher value
Chain of ATP-binding cassette sub-family B member 6 (Homo sapiens) (Q9NP58 whole entry, looked up): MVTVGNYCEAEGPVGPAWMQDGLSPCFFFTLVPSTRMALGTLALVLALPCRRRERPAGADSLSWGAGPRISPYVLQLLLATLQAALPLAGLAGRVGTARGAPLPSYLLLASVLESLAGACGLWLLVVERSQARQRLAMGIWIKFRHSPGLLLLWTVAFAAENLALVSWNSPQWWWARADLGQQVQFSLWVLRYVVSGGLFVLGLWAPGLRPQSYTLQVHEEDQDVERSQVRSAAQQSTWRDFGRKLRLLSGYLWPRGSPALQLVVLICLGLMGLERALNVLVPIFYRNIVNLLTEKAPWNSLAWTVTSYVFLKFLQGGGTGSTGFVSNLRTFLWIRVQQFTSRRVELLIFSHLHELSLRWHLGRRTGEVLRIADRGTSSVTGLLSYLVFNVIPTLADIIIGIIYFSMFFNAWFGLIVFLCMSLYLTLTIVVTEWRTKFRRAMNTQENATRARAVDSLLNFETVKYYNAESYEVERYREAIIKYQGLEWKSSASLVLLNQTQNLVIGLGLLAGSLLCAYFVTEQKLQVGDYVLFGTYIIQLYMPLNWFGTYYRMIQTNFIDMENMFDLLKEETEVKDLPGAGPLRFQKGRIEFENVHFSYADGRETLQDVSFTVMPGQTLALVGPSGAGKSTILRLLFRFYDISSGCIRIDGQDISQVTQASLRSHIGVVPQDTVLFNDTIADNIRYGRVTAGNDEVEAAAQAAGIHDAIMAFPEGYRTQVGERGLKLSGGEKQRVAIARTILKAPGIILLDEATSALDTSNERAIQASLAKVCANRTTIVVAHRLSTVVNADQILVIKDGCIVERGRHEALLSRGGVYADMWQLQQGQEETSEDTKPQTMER

[16] = AML differentiation inducers, ER-HoxA9 marrow cells – cell-based, GFP/MAC1 double positive, flow cytometry, validation set, primary screen (AID 588685;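 active means differentiation response of at least 50%, scaled between solvent and reference control, from cells with both markers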;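 further: compound exposure lasts four days before antibody staining and flow analysis; 0% = DMSO wells and 100% = 5 µM fulvestrant positive control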); settings: stronger effect = higher value, normalized: vehicle 0, fulvestrant 100

SMILES	percent of DMSO control GFP [1]	GFP response vs DMSO [2]	percent response of DMSO control [3]	GFP response vs DMSO [4]	GFP response, % of DMSO [5]	double positive events [6] [%]	vesicle binding response [6]	inhibition [7]	superoxide response (% of plate) [8]	aptamer binding inhibition [9]	response [10]	inhibition [11]	response [12]	binding (% of control) [13]	efflux inhibition (fraction of control) [14]	inhibition [15]	differentiation response [16]
COc1ccccc1N1CCN(CC(O)COc2cccc3ccccc23)CC1 (centres undefined)	102% (inactive)	105% (inactive)	98.3% (inactive)	109% (inactive)	118% (inactive)	64.3	192% (inactive)	8.25% (inactive)	97.5% (inactive)	6% (inactive)	-24.7% (inactive)	-5.11% (inactive)	5.97% (inactive)	107% (inactive)	-0.09 (inactive)	-4% (inactive)	4.86% (inactive)
CC(C)c1ccc(OCc2ccc(C(=O)O)o2)cc1	105% (inactive)	102% (inactive)	109% (inactive)	91.5% (inactive)	93.7% (inactive)	87.7	313% (inactive)	11% (inactive)	107% (inactive)	15% (inactive)	5.55% (inactive)	2.53% (inactive)	13.4% (inactive)	98.3% (inactive)	-0.16 (inactive)	2% (inactive)	-7.5% (inactive)
CCOc1ccc2nc(N/C(N)=N/S(C)(=O)=O)nc(C)c2c1	90.6% (inactive)	132% (inactive)	107% (inactive)	84.7% (inactive)	93.8% (inactive)	67.9	174% (inactive)	-3.24% (inactive)	98.7% (inactive)	3% (inactive)	-5.51% (inactive)	35.3% (inactive)	-5.13% (inactive)	95% (inactive)	0.05 (inactive)	0% (inactive)	3.28% (inactive)
COc1ccc(/C=C\c2nc(=O)c3ccccc3o2)cc1	111% (inactive)	100% (inactive)	101% (inactive)	81.5% (inactive)	96.7% (inactive)	64.1	360% (inactive)	6.81% (inactive)	108% (inactive)	5% (inactive)	2.1% (inactive)	0.71% (inactive)	8.52% (inactive)	98% (inactive)	-0.01 (inactive)	3% (inactive)	6.11% (inactive)
O=C(CS(=O)(=O)c1ccccc1)c1ccc2c(c1)OCCO2	99.7% (inactive)	103% (inactive)	100% (inactive)	112% (inactive)	113% (inactive)	57.1	194% (inactive)	-9.63% (inactive)	98.2% (inactive)	4% (inactive)	-29.9% (inactive)	-15.5% (inactive)	-0.24% (inactive)	103% (inactive)	0.12 (inactive)	5% (inactive)	-1.05% (inactive)
O=C(O)CCn1cnc2ccccc2c1=O	97.8% (inactive)	113% (inactive)	93.9% (inactive)	111% (inactive)	97.4% (inactive)	58.8	172% (inactive)	9.13% (inactive)	101% (inactive)	4% (inactive)	-1.18% (inactive)	-3.21% (inactive)	5.74% (inactive)	101% (inactive)	-0.28 (inactive)	7% (inactive)	-8.8% (inactive)
CCN(CCCCOC(=O)c1ccc(OC)c(OC)c1)C(C)Cc1ccc(OC)cc1 (centres undefined)	102% (inactive)	99.6% (inactive)	102% (inactive)	104% (inactive)	117% (inactive)	62.7	194% (inactive)	22.7% (inactive)	103% (inactive)	4% (inactive)	-26.8% (inactive)	3.32% (inactive)	0.12% (inactive)	103% (inactive)	-0.09 (inactive)	6% (inactive)	-5.97% (inactive)
